Results on 40 compounds are retold here after PubChem BioAssay (NCI).

The panel holds about 83,000 compounds, 20% with a hit somewhere; the sample as a whole holds those more often.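 For each line, cells grew in 96-well plates with the test compound present at a single concentration for 48 hours.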 Values without a mark were called inactive. The source made the active and inactive calls.

The test has as its system NCI-H23 lung. Nature of the test: NCI-60 one-dose screen, 48 h (100 = growth as untreated, 0 = no growth, -100 = all killed). The following applies: 10 µM unless noted. The method, then: Growth inhibition of the NCI-H23 human Non-Small Cell Lung tumor cell line is measured as a screen for anti-cancer activity. Cells are grown in 96 well plates and exposed to the test compound for 48 hours. Compounds are tested at a single concentration, which is 10^-5 M for most compounds. The reported endpoint is percent growth (GI% or GIPRCNT), where numbers from 0 - 100% represent growth inhibition, and numbers from -100% - 0 represent cell death. For example, a value of 40 represents 60% growth inhibition. A value of 0 means no net growth occurred over the course of the experiment. A value of -40 indicates 40% of cells at the beginning of the experiment died by the end of the experiment. A value of -100 means all cells are dead at the end of the experiment.
NCI-60 Human Tumor Cell Lines Screen was performed using the standard one-dose NCI protocol, which is described in more detail at https://dtp.cancer.gov/discovery_development/nci-60/default.htm.
Compounds with GIPRCNT values below 10 were considered active. Activity score was based on GIPRCNT using the following formula: […]
Score is 0 for GIPRCNT values of 100 or above, 50 for GIPRCNT values of 0, and 100 for GIPRCNT values of -100.
For the compound `Cc1ccc2c(n1)C(=O)C(Cl)=C(Nc1ccc(C(C)C)cc1)C2=O`, the growth was -56.9% (active).
Then `CNc1sc(S(=O)(=O)NC)nc1S(=O)(=O)c1ccc(C)cc1`, with 102%; and `O=C(CCCCCCNC(=O)C(O)(O)C(F)(F)F)Nc1ncc(-c2ccc(Br)cc2)s1`, with -16% (active).
Then `CCCCCCNC(=O)Oc1ccc(/C(=C(/C)c2ccc(Cl)cc2)c2ccc(OCCN3CCCCCC3)cc2)cc1`, with 52.2%.
Then `O=S(=O)(NCCCNc1nccc(-c2[nH]c(-c3ccccc3)nc2-c2ccc(F)c(O)c2)n1)c1ccccc1`, with 96.5%; and `C=C(C)[C@@H]1CC[C@]2(C(=O)O)CC[C@]3(C)[C@H](CC[C@@H]4[C@@]5(C)C/C(=C/c6ccccn6)C(=O)C(C)(C)[C@@H]5CC[C@]43C)[C@@H]12`, with 38.6%.
For `O=C(COc1ccc(/C=C2\C(=O)Nc3cc(Cl)ccc32)cc1)Nc1ccc(Cl)cc1`, the growth was 79.9%.
Take `C#CCOc1cccc(-c2nc(N)nc(Nc3ccccc3SSc3ccccc3Nc3nc(N)nc(-c4cccc(OCC#C)c4)n3)n2)c1`: the growth is -6.17% (active).
Then `Cc1csc(/N=C(N)/N=C(\N)c2cccc(Br)c2)n1`, with 89.1%; and `COc1ccc(/C=N/NC(=O)c2c(N)nn(C)c2Nc2ccccc2)cc1Oc1ccccc1`, with 90.4%.
For `Oc1[nH]c2ccc(Cl)cc2c1N=Nc1nc(N=Nc2c(O)[nH]c3ccc(Cl)cc23)nc(N2CCCCC2)n1`, the growth was 27.3%.
On to `CCS(=O)(=O)Nc1ccc(C(=O)CC2(O)C(=O)Nc3ccccc32)cc1` (stereo not given), for which the growth was 92.5%.
Then `CCC1=Cc2c(OC)cccc2OC12C=Cc1c(OC)cccc1O2` (stereo not given), with 39.7%; and `NC1[C@H]2CN(c3cnc(C(=O)Nc4cc(F)cc5cccnc45)cn3)C[C@@H]12` (stereo not given in full), with 84.5%.
In the case of `Cc1cc2nc(C(Cl)Cl)nc(-c3ccc(S(=O)(=O)N(C)C)cc3)n2n1`, the growth was 44.4%.
Then `O=C(/C=C/c1cc(Cl)ccc1Cl)Nc1ncc(Cc2ccc(Cl)cc2)s1`, with 16.7%; and `O=C(CN1CCN(c2cc(=O)[nH]c3ccc(F)cc23)CC1)N(c1ccccc1)c1ccccc1`, with 99.1%.
With `CC(=C(c1ccc(OCCN(C)C)cc1)c1ccc(OCCN(C)C)cc1)c1ccc(Cl)cc1`, the growth was 29.5%.
For `CCOC(=O)c1cccnc1Nc1ccc(NC(=O)Nc2ccc(Cl)c(C(F)(F)F)c2)cc1`, the growth is 10.1%.
Take `CC(Nc1c(C#N)cnc2ccc(-c3cncc(O)c3)cc12)c1ccccc1` (stereo not given): the growth was 1.12% (active).
`O=C(N/N=C\c1ccc([N+](=O)[O-])cc1)c1ccc2nc(-c3ccc(Br)cc3)[nH]c2c1`: the growth was 8.79% (active).
On to `CC(C)(C)OC(=O)NCc1ccc(CNc2c([N+](=O)[O-])cnc3ccccc23)cc1`, for which the growth is 46.2%.
`CNC(=O)c1cc(N2CCc3cc(NC(=O)Nc4ccc(N5CCOCC5)c(C(F)(F)F)c4)ccc32)ccn1`: the growth was 18.7%.
In the case of `CNC(=O)c1cc(-n2ccc3cc(NC(=O)Nc4ccc(N5CCN(C)CC5)c(C(F)(F)F)c4)ccc32)ccn1`, the growth is 88.6%.
Then `CCOC(=O)c1ccc(NC2=C(Cl)C(=O)c3nc(C)ccc3C2=O)cc1`, with 52%.
Then `NNc1nnc2nc(Nc3ccccc3)nc(Nc3ccc(S(N)(=O)=O)cc3)n12`, with 102%; and `COc1cc(C(C)=C(c2ccc(OCCN(C)C)cc2)c2ccc(OCCN(C)C)cc2)ccc1F`, with 96.5%; and `COc1cc(C(=O)c2cc(C(C)=O)c3cccc(C)n23)cc(OC)c1OC`, with 59.7%.
Then `CC(Nc1c(C#N)cnc2ccc(-c3cncc(-c4n[nH]c(=O)o4)c3)cc12)c1ccccc1` (stereo not given), with 17.4%; and `Cc1ccc2c(n1)C(=O)C(Cl)=C(Nc1ccc(C)c(C)c1)C2=O`, with 11.7%.
As for `CC1=C(C)C(=O)C(Nc2cccc(C(F)(F)F)c2)=C(Br)C1=O`, the growth was 88.8%.
Then `O=C1[C@H]2Cc3c([nH]c4ccccc34)[C@H](c3ccc(Br)cc3)N2C(=O)CN1C1CCN(CC2CCCCC2)CC1`, with 83.5%; and `Cn1c(SCC(=O)c2ccco2)nc2ccccc2c1=O`, with 97.4%; and `CC[C@]12C=CCN3CC[C@]4(C(=C(C(=O)OC)C1)Nc1cc5c(cc14)[C@@H]1[C@H](O5)[C@@H](O)[C@@]4(CC)CC(C(=O)OC)=C5Nc6cc(O)ccc6[C@@]56CCN1C46)C32` (stereo not given in full), with -40.9% (active).
Then `Cc1ccc(N2CCN(C3=C(Cl)C(=O)c4ncccc4C3=O)CC2)cc1`, with 35.6%.
In the case of `CCOC(=O)c1c(NC(=O)c2ccc(C(F)(F)F)cc2)sc2c3c(ccc12)OCN(C)C3`, the growth was 85.6%.
Then `Cc1ccc2c(n1)C(=O)C(Cl)=C(Nc1ccc(C(=O)OC(C)(C)C)cc1)C2=O`, with 75.2% [9.25 µM]; and `C#CCn1cc(/C=N/Nc2nc(-c3ccc(Br)cc3)cs2)c2ccccc21`, with 86.7%.
Then `N/C(=N\C(N)=N\c1nc2ccccc2s1)c1ccc(Cl)cc1`, with 75.1%; and `C#C[C@]1(O)CC[C@H]2[C@@H]3CC=C4c5sc(N(C)c6ccccc6)nc5CC[C@]4(C)[C@H]3CC[C@@]21C`, with 86.6%.
